Measured values from the supplement of paper PMC10338343.
± gives the standard deviation.

What follows are sequences tested on MILI (PIWIL2) piRISC loaded with L1MC piRNA (26 nt) (assay: pre-steady-state target cleavage rate (min^-1); guide: L1MC piRNA 5'p-UAACUAAAUACUAUGCAAGCUGUAGG; MIWI and MILI are mouse PIWI proteins and EfPiwi is from a freshwater sponge; tags in brackets are library labels; higher = faster piRNA-guided slicing of the target). Conditions: auxiliary factor: 500 nM mouse GTSF1.
Outline: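 Cleave-'n-Seq used a transcribed, DNA-blocked target RNA library at 0.1 nM and active affinity-purified piRISC with one synthetic guide at 1 nM, with or without 500 nM GTSF1 partner protein, in HEPES–potassium acetate buffer at 33 °C for 0–8 or 0–960 min. Uncleaved targets were sequenced and normalised to depth and to weakly complementary targets, and three trials were pooled with k3 capped at 0.0001 min^-1. The pre-steady-state cleavage rate was estimated by a burst-and-steady-state fit.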

Sequence	pre-steady-state target cleavage rate
UCCUGGAUGAGCUUGCAUAGUAUUUUCUUA	0.0122 ± 0.0069
UCCUGGAUGUGCUUGCAUAUAUUUAGUUA	0.00444 ± 0.0037
UCCUGGUACAGCUAGCAUAGUAUUUACUUA	0.0934 ± 0.023
UCCUGGUACAGCUUCGAUAGUAUUUAGAAA	0.0453 ± 0.014
UCCUGGUACAGCUUGCAAAGUAUUUACAAA	0.0115 ± 0.0055
UCCUGGAUGUGCUACCAUAGUAUUUAGUAA	0.0454 ± 0.011
UCCUGGAUGUCGAAGCAUAGUAUAAUGUUA	0.0052 ± 0.0029
UCCUGGAUGUCGAUGCCAUAGUAUUUAGUUA	0.00491 ± 0.0034
UCCUGGAUGUCGUUGCAUAGUAUUUCGUUA	0.0162 ± 0.0076
UCCUCCUACAGCAAGCAUAGUAUUUUCAAA	0.111 ± 0.025
UCCUGGAACAGCUUGCAUAGAUAUUAGUUA	0.0112 ± 0.0053
UCCUCCUACAGCUUGGUUAGUAUUUUCAAA	0.0137 ± 0.007
UCCUGGAUCACCUUGCAUAGUAUUUUGUUA	0.11 ± 0.027
UCCUGGAUGUCGAUGCAUAGUAUUUUCUUA	0.011 ± 0.006
UCCUGGAACACCUUGCAUAGUAUUUACUUA	0.0546 ± 0.018
UCCUCCUACAGCUUGCAUUCUAUUUAGUAA	0.0535 ± 0.017
UCCUGGAUGAGCUUGCAUAGUAUAUACAAA	0.00992 ± 0.0056
UCCUGGAACAGCUUGCAUACUAUUUACAAA	0.0166 ± 0.0064

Sequence	pre-steady-state target cleavage rate
UCCUGGUACAGCAUGCAUAGUAUUUUCAAA	0.0847 ± 0.026
UCCUGGAUGUCCUUGCCAUAGUAUUUAGUUA	0.00783 ± 0.0048
UCCUGGAUGUCCUUGCAUUCAAUUUAGUUA	0.00852 ± 0.0047
UCCUGGAUCACCUUGCAUAGUAUUUUCAAA	0.0586 ± 0.021
UCCUGGAACAGCUUGCAUUGAAUUUAGUUA	0.0179 ± 0.006
UCCUGGUACAGCUUGCAUAGUAUUAUCUUA	0.0311 ± 0.014
UCCUGGAUGUCGAAGCAUAGUACUUAGUUA	0.00746 ± 0.0031
UCCUGCUACAGCUUGCAUAGAUAUUAGUUA	0.0176 ± 0.0073
UCCUGCUACACGAUGCAUAGUAUUUUCAAA	0.117 ± 0.034
UCCUGGAACAGCUUGCUUAGUAUUUUCAAA	0.0287 ± 0.011
UCCUGGAACAGCUUGCAUAGUAAAUAGUAA	0.143 ± 0.035
UCCUGGAUGACCUUGCAUAGUAUUUACAAA	0.114 ± 0.033
UCCUGGAUGUCGAUGCAUACUAUUUAGUUA	0.0178 ± 0.0056
UCCUGGAACAGCUUGCUUAGUAUUUAGUAA	0.238 ± 0.022
UCCUGGAACAGCUUGCUAUGUAUUUAGUAA	0.0125 ± 0.0054
UCCUGGAUGACCUUGCAUAGUAUUUAGAAA	0.133 ± 0.038
UCCUGGAUGACCUUGCAUAGUAUUUACUUA	0.0753 ± 0.027

Same assay, conditions: auxiliary factor: none (no GTSF1)

Sequence	pre-steady-state target cleavage rate
UCCUGGAUGUCGAACCAUAGUAUUAUGUUA	< 0.0001
UCCUGGAUGUCGAACCAUCAGUAUUUAGUUA	< 0.0001
UCCUGGAUGUCGAACGUUAGGUAUUUAGUUA	< 0.0001
UCCUGGAUGUCGUUCCUUAGUAUUUAGUUA	< 0.0001
UCCUGGAUGUCGAAGCAUAGUAAAAUCAAA [g9:g16:cont:t1A]	< 0.0001
